Screens (PubChem)
The full list was thinned out, with hits kept by preference.
Shiga inhibitor = blocks Shiga toxin action in Vero cells | inhibition, % at 38.7 µM | 290,000 tested, 9.2% active | AID 2315 | Vero cells, Shiga toxin protein synthesis inhibition reporter; in the data active means inhibition mostly above about 28%, no sharp cut-off; inactive means mostly below about 43%
AmpC inh detg = blocks E. coli AmpC beta-lactamase in detergent assay; Potency, µM (titrated, usually from 114 µM), most hits filed as inhibitors; AID 485294; AmpC hydrolysis of nitrocefin, absorbance 480 nm, 0.01% Triton; 370,000 tested, 0.041% active; P00811; further: nearly all actives have a fitted effect of over 25% in size
Target sequence (P00811 whole entry, looked up): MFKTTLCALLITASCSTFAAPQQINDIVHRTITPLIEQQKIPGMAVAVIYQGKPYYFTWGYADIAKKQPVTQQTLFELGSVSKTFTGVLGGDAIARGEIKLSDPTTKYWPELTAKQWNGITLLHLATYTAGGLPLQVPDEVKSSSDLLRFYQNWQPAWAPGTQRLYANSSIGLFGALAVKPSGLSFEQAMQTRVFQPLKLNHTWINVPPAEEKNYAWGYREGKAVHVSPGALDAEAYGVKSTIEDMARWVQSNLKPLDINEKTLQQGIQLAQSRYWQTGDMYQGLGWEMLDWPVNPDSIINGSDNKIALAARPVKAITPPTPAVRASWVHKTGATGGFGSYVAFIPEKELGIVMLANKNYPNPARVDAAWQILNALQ
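AmpC (5.3 nM in the dispensed reagent) in 20 mM phosphate pH 7.0 with 0.01% (detergent screen) or 0.0001% Triton X-100 was preincubated with compounds for 15 min at room temperature. Nitrocefin was then added from an 800 uM solution, and hydrolysis was followed at 480 nm.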
AmpC inh no detg = AmpC beta-lactamase inhibition without detergent; P00811; AmpC nitrocefin hydrolysis, absorbance 480 nm, 0.0001% Triton; Potency, µM (top dose mostly 57.1 µM), most hits filed as inhibitors; 330,000 tested, 0.52% active; AID 485341; further: nearly all actives have a fitted effect of over 20% in size
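AmpC (5.3 nM in the dispensed reagent) in 20 mM phosphate pH 7.0 with 0.01% (detergent screen) or 0.0001% Triton X-100 was preincubated with compounds for 15 min at room temperature. Nitrocefin was then added from an 800 uM solution, and hydrolysis was followed at 480 nm.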
CHX counter = counter-screen for Shiga toxin inhibitors: cycloheximide protein synthesis inhibition. cell reporter, cycloheximide protein synthesis inhibition counterscreen. max response, %. 300,000 tested, 12% active; in the data active means max response mostly above about 13%, no sharp cut-off; inactive means mostly below about 14%; further: read at 38.3 µM for the half of the compounds with a filed dose
NS1 inh = blocks influenza NS1 protein function; 270,000 tested, 0.4% active; Potency, µM (doses to about 46.1 µM); calls by dose curve; further: actives are rising curves; nearly all actives have a fitted effect of over 50% in size
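Read-out: OD600 growth recovery of NS1-expressing budding yeast. Cells grown overnight at 30C in -URA glucose medium, washed, resuspended and diluted 1:100 in 2% galactose assay medium, pH 6.0. Same strain lacking NS1 served as positive control.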
A number is an active result; n = inactive; u = inconclusive; x = no result shown. Unless noted, the call rests on the fitted dose curve; in most records, active means well fitted curve in the direction sought with a large enough effect; inconclusive means small, poorly fitted or top-dose-only effect, or another doubt; inactive means no such curve, though single readings can be large; an effect the other way counts as inactive or inconclusive.

SMILES	Shiga inhibitor	AmpC inh detg	AmpC inh no detg	CHX counter	NS1 inh
CC1=NN(c2ccccc2)C(=O)/C1=C/c1ccc(Cl)cc1	n	n	n	n	u
O=C1NC(=S)N/C1=C\c1ccc(N2CCOCC2)cc1	n	n	n	28	x
COc1ccccc1NC=C1C(=O)OC2(CCCCC2)OC1=O	n	n	n	30.7	n
Cc1ccc2c(c1)N=C(c1ccc(Cl)cc1)CO2	56	n	n	53	n
CCC(Cc1ccccc1)NC(=O)Cn1ncc2c3ccccc3n(Cc3ccc(F)cc3)c2c1=O (stereo unspecified)	x	n	x	x	x
COc1ccc(OC)c(-c2csc(N(Cc3ccco3)C(=O)c3cccs3)n2)c1	n	n	n	n	n
Cc1ccc(NC(=O)CSc2nc3n[nH]c(C)c3c(=N)n2-c2ccccc2C)cc1C	x	n	x	x	x
COc1ccc(C(=O)Nc2nnc(SCC(=O)NC3CCCC3)s2)c(OC)c1	96	n	n	42	n
COc1cc2cc(C(=O)Nc3ccc4c(c3)OCCO4)[nH]c2cc1OC	103	n	n	47	n
CCOC(=O)C1Sc2ccccc2NC1=O (stereo unspecified)	n	n	n	n	x
O=[N+]([O-])c1ccc(C2=Nn3c(nnc3-c3ccc(Cl)cc3)SC2)o1	x	x	x	x	n
CC/C(=N\NC(=O)c1ccc2c(c1)OCO2)C12CC3CC(CC(C3)C1)C2	57	n	n	26	n
Cc1ccc(N2CCN(CC(=O)Nc3c(C(=O)C4CC4)oc4ccccc34)CC2)cc1	n	n	n	n	n
CCOc1ccccc1NC(=O)Cn1nnc(C(=O)NCc2ccc3c(c2)OCO3)c1N	n	n	n	n	n
O=C1c2ccccc2C(Nc2ccc(-c3nc4ccccc4[nH]3)cc2)N1Cc1ccco1 (stereo unspecified)	89	u	n	17	u
CN(C)S(=O)(=O)n1cc(/C=C(\NC(=O)c2ccccc2Cl)C(=O)N2CCCC2)c2ccccc21	n	u	n	n	n
COc1cccc(/C=C(\C#N)c2nc3ccc(C)cc3[nH]2)c1OCC(=O)O	40.2	n	n	26.6	u
CCOC(=O)C1CCCN(C(=O)CN2C(=O)/C(=C/c3ccc(OC)cc3)Oc3ccccc32)C1 (stereo unspecified)	28.7	n	n	n	n
CC(=O)c1sc(Nc2ccccn2)nc1C	n	n	n	n	n
Cc1cccc(NC(=O)c2sc(-n3nc(C)c(CCC(C)C)c3C)nc2C)c1	x	n	x	x	x
Cn1c(=O)c2c(nc3n(-c4ccc(O)cc4)c(-c4ccc(Br)cc4)cn23)n(C)c1=O	x	n	x	x	x
Cc1ccc2oc(C(=O)N3CCCCCC3)c(C)c2c1	110	n	n	71	n
CCc1ccc(-c2cc(C)no2)cc1S(=O)(=O)NCc1ccco1	42	n	n	30	n
COc1ccc2[nH]cc(C(=O)CN3CCCCC3)c2c1	n	n	n	27	n
CC(C)NC(=S)Nc1ccc2nc3n(c(=O)c2c1)CCCCC3	n	n	n	n	n
SMILES	Shiga inhibitor	AmpC inh detg	AmpC inh no detg	CHX counter	NS1 inh
COc1ccc(-c2csc(NC(=S)NC(=O)/C=C/c3ccco3)n2)cc1Br	n	n	n	n	n
CCOc1ccccc1C(=O)Nc1nnc(COC)s1	n	n	n	21	n
S=C(Nc1nc2c(s1)CCCC2)NC1CC1	77	u	n	52	n
COc1ccccc1NCC(=O)c1ccc(Cl)cc1	n	n	n	n	n
Cc1ccc2cc(NC(=O)CC(CC(=O)O)c3ccccc3)ccc2n1 (stereo unspecified)	n	n	n	n	n
CN(C)S(=O)(=O)c1cccc(NC(=O)C2Cc3ccccc3CN2C(=O)c2ccco2)c1 (stereo unspecified)	69.0	n	n	21.1	n
C/C(=N\NC(=O)c1cc2ccccc2cc1O)c1ccc2c(c1)OCO2	n	n	u	n	n
Cn1c(Cl)c(/C=N/OC(=O)c2ccccc2Cl)c2ccccc21	n	n	u	14	n
COc1ccc(-n2c(C)cc(C(=O)CN3C(=O)c4ccccc4C3=O)c2C)cc1	n	n	n	20.4	n
CN(C)c1ccc(C2C3CCCc4ccccc4C3=NN2C)cc1 (stereo unspecified)	96.5	n	n	58.9	n
CCN(CC)c1ccc(C(=O)O)cc1	n	n	n	n	n
Cc1cc(Nc2ccccc2)nc(-c2ccccc2O)n1	107	u	n	35	n
Cn1c(SCC(=O)c2ccc(O)c(O)c2)nnc1-c1cccs1	n	n	n	26.0	n
Cc1cnc(NC(=O)/C=C/c2ccc(Br)o2)s1	81	n	n	16	n
CC(Sc1nnc(Cc2ccccc2)n1C)C(=O)NC1CC1 (stereo unspecified)	x	n	n	x	x
CCOc1ccccc1NC(=O)C(OC(=O)c1ccccc1)c1ccccc1 (stereo unspecified)	n	n	n	n	n
Cc1ccc(C(=O)c2cc([N+](=O)[O-])ccc2N2CCCCC2)c(C)c1	n	n	n	n	n
O=c1nccc(N/N=C/c2ccccc2)[nH]1	36.7	n	n	37.3	n
